Assay results as given in PubChem BioAssay (Tox21).
Results filed as inconclusive are left out. A number with no mark means an inactive call. Active and inactive are the calls of the source. The call rests on the fitted dose curve; in most records, active means well fitted curve in the direction sought with a large enough effect in the repeat runs; inconclusive means weak or mixed curves; inactive means no such curve, though single readings can be large; an effect the other way counts as inactive or inconclusive.

Target: Estrogen receptor (Homo sapiens) (UniProt P03372)
Assay: qHTS assay to identify small molecule antagonists of the estrogen receptor alpha (ER-alpha) signaling pathway using the BG1 cell line in the presence of 0.1 nM 17-beta-estradiol (AID 1259244); further: nearly all actives have a fitted effect of over 50% in size
Conditions: VM7Luc4E2 (BG1) ERE-luciferase, antagonist mode, 0.1 nM E2, 22 h; series mostly up to 92.4 µM; activity change, negative = inhibition: at the top concentration
Method in brief: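 Cells: VM7Luc4E2, endogenous ER-alpha, 4x ERE-luc stable. Pre-culture 5 d, phenol red-free, charcoal-stripped FBS. Plated 24 h, compound + E2 0.1 nM final, 22 h 37C/5% CO2. Readout ONE-Glo luminescence.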
On the % scale 0 is the no-effect control and ±100 the full control effect; potency means the concentration at half of the fitted maximal effect.

Estrogen receptor (Homo sapiens), sequence (P03372 whole entry, looked up): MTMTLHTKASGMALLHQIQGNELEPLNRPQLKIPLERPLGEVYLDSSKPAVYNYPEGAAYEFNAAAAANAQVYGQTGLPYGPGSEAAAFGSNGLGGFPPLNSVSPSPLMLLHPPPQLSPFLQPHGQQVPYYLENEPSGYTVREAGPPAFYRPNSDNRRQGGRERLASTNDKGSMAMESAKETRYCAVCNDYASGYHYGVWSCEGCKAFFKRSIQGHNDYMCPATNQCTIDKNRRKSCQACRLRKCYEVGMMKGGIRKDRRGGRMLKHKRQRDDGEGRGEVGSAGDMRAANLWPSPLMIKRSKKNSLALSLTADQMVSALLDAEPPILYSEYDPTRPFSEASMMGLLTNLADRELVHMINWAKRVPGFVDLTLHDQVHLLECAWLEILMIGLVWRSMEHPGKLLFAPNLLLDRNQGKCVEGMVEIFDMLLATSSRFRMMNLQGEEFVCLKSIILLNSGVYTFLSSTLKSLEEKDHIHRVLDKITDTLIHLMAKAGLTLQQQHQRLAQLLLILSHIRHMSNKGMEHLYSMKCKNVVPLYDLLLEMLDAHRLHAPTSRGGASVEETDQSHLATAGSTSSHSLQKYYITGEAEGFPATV

SMILES	activity change, negative = inhibition	Potency
S=c1nccc[nH]1	5.98%	–
CCc1ccc(Br)cc1	0%	–
O=C(O)Cc1ccc2c(c1)C(=O)c1ccccc1CO2	15.9% [at 42.5 µM]	–
Cc1cc(C(C)(C)C)c(O)c(C)c1Cn1c(=O)n(Cc2c(C)cc(C(C)(C)C)c(O)c2C)c(=O)n(Cc2c(C)cc(C(C)(C)C)c(O)c2C)c1=O	10.7%	–
CC(C)CCCCCOC(=O)CCS	-0.235%	–
OC[C@@H](O)[C@@H](O)CO	20.8%	–
c1ccc(SSc2ccccc2)cc1	13.8%	–
CC1=CCC(=C(C)C)CC1	1.25%	–
O=S(=O)(O)c1ccccc1/C=C/c1ccc(-c2ccc(/C=C/c3ccccc3S(=O)(=O)O)cc2)cc1	-4.37%	–
CCCCCc1ccc(Cl)cc1	-2.55%	–
CCCC(=O)OCOC(=O)C1=C(C)NC(C)=C(C(=O)OC)C1c1cccc(Cl)c1Cl (stereo unspecified)	3.29% [at 42.5 µM]	–
CCN(CCN)c1cccc(C)c1	–	inactive
Clc1nnc(Cl)c2ccccc12	-24.3%	–
[Cu+]	1.86%	–
CC1(C)CC(O)CC(C)(C)N1	-8.24%	–
O=C(O)O	-65% [at 8.39 µM]	–
COc1cc(C)ccc1O	-2.65%	–
C=CC(C)(CCC=C(C)C)OC=O (stereo unspecified)	-2.43%	–
C=CC(=O)OCCOC(=O)C=C	33%	–

SMILES	activity change, negative = inhibition	Potency
Fc1ccc(C(c2ccc(F)cc2)N2CCNCC2)cc1	1.6% [at 42.5 µM]	–
O=C(c1ccc(O)c(O)c1)c1ccc(O)cc1O	–	61 µM (active)
O=C(Oc1ccccc1)Oc1ccccc1	-6.92%	–
CC(C)(C)c1csc(-c2cc3cc(OCc4ccccc4CC(=O)O)ccc3o2)n1	-10.3%	–
COc1ccc2c(c1)c(CC(=O)OC/C=C(\C)CC/C=C(\C)CCC=C(C)C)c(C)n2C(=O)c1ccc(Cl)cc1	5.29% [at 42.5 µM]	–
c1cnccn1	-1.83%	–
CCCCOC(=O)CO	-9.39%	–
[Cl][Pt-2]([Cl])([Cl])[Cl]	-13.9%	–
O=C(Nc1ccc2c(O)c(N=Nc3ccc(N=Nc4ccc(S(=O)(=O)O)cc4)cc3)c(S(=O)(=O)O)cc2c1)c1ccccc1	–	27.3 µM (active)
C1CCC(SSC2CCCCC2)CC1	11%	–
CC(C)(C)C1CCC(=O)CC1	17.1%	–
COC(=O)c1ccccc1OC	1.66%	–
OC1CCCc2ccccc21 (stereo unspecified)	11.6%	–
Cc1c(C)c([N+](=O)[O-])c(C(C)(C)C)c([N+](=O)[O-])c1C	1.93%	–
CCO[Si](OCC)(OCC)OCC	13.7%	–
CCn1c2ccccc2c2cc([N+](=O)[O-])ccc21	-15.5%	–
CCCCN(CCCC)CC(O)c1cc(Cl)cc2c1-c1ccc(Cl)cc1/C2=C/c1ccc(Cl)cc1 (stereo unspecified)	-9.1% [at 42.5 µM]	–
O=C(O)c1cccc(C(F)(F)F)c1	-7.82%	–
C[Si](Cl)(c1ccccc1)c1ccccc1	0%	–

Tested on: not listed separately
Assay: qHTS assay to identify small molecule HDAC inhibitors (AID 1259364); further: nearly all actives have a fitted effect of over 45% in size; on activity change, negative = inhibition: top concentration of the series differs between compounds
Conditions: HCT-116 HDAC-Glo I/II luminescence, 2 h; series mostly up to 92.4 µM; activity change, negative = inhibition: at the top concentration
Method in brief: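 Luminescence from a cell-permeant luminogenic class I/II HDAC substrate reports endogenous deacetylase activity in intact HCT-116 cells treated with compounds for 2 h.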

SMILES	activity change, negative = inhibition	Potency
S=c1nccc[nH]1	1.3%	–
CCc1ccc(Br)cc1	-0.0576%	–
O=C(O)Cc1ccc2c(c1)C(=O)c1ccccc1CO2	-0.31% [at 42.5 µM]	–
Cc1cc(C(C)(C)C)c(O)c(C)c1Cn1c(=O)n(Cc2c(C)cc(C(C)(C)C)c(O)c2C)c(=O)n(Cc2c(C)cc(C(C)(C)C)c(O)c2C)c1=O	0.844%	–
CC(C)CCCCCOC(=O)CCS	1.07%	–
OC[C@@H](O)[C@@H](O)CO	-0.739%	–
c1ccc(SSc2ccccc2)cc1	-3%	–
CC1=CCC(=C(C)C)CC1	2.01%	–
O=S(=O)(O)c1ccccc1/C=C/c1ccc(-c2ccc(/C=C/c3ccccc3S(=O)(=O)O)cc2)cc1	-2.25%	–
CCCCCc1ccc(Cl)cc1	11.9%	–
CCCC(=O)OCOC(=O)C1=C(C)NC(C)=C(C(=O)OC)C1c1cccc(Cl)c1Cl (stereo unspecified)	-2.27% [at 42.5 µM]	–
CCN(CCN)c1cccc(C)c1	–	inactive
Clc1nnc(Cl)c2ccccc12	-5.87%	–
[Cu+]	-17.3%	–
CC1(C)CC(O)CC(C)(C)N1	-7.74%	–
O=C(O)O	2.76% [at 8.39 µM]	–
COc1cc(C)ccc1O	-1.53%	–
C=CC(C)(CCC=C(C)C)OC=O (stereo unspecified)	0.499%	–
C=CC(=O)OCCOC(=O)C=C	-9.61%	–

SMILES	activity change, negative = inhibition	Potency
Fc1ccc(C(c2ccc(F)cc2)N2CCNCC2)cc1	-1.81% [at 42.5 µM]	–
O=C(c1ccc(O)c(O)c1)c1ccc(O)cc1O	–	24.3 µM (active)
O=C(Oc1ccccc1)Oc1ccccc1	-11.2%	–
CC(C)(C)c1csc(-c2cc3cc(OCc4ccccc4CC(=O)O)ccc3o2)n1	-0.413%	–
COc1ccc2c(c1)c(CC(=O)OC/C=C(\C)CC/C=C(\C)CCC=C(C)C)c(C)n2C(=O)c1ccc(Cl)cc1	3.03% [at 42.5 µM]	–
c1cnccn1	9.29%	–
CCCCOC(=O)CO	-0.0927%	–
[Cl][Pt-2]([Cl])([Cl])[Cl]	-4.45%	–
O=C(Nc1ccc2c(O)c(N=Nc3ccc(N=Nc4ccc(S(=O)(=O)O)cc4)cc3)c(S(=O)(=O)O)cc2c1)c1ccccc1	-24.2%	–
C1CCC(SSC2CCCCC2)CC1	3.29%	–
CC(C)(C)C1CCC(=O)CC1	-4.95%	–
COC(=O)c1ccccc1OC	1.92%	–
OC1CCCc2ccccc21 (stereo unspecified)	7.52%	–
Cc1c(C)c([N+](=O)[O-])c(C(C)(C)C)c([N+](=O)[O-])c1C	-9.06%	–
CCO[Si](OCC)(OCC)OCC	3.19%	–
CCn1c2ccccc2c2cc([N+](=O)[O-])ccc21	2.44%	–
CCCCN(CCCC)CC(O)c1cc(Cl)cc2c1-c1ccc(Cl)cc1/C2=C/c1ccc(Cl)cc1 (stereo unspecified)	-0.394% [at 42.5 µM]	–
O=C(O)c1cccc(C(F)(F)F)c1	0.207%	–
C[Si](Cl)(c1ccccc1)c1ccccc1	-6.58%	–
